Assay results: ChEMBL document CHEMBL3988442, “University of Dundee, Small-Polar-MMV Screening Library” (2021)
Out of some 48,000 compounds screened, about 13,000 (27%) showed an effect of 50% or more. Some of the results follow.

system: Wolbachia pipientis; assay: Anti-Wolbachia Cell-Based Screen; type: functional; parameters: scale not given: in the data most compounds retested in dose-response had high values; settings: 5 µM

SMILES | Percent Effect
O=C(c1cc(-c2ccco2)nc2c(Cl)cccc12)N1C[C@H]2CNC[C@H]2C1 | 10.23%
CN1CCC2(CCN(C(=O)c3ccccc3)CC2)C1 | -23.98%
CCn1cc(CN2CCCN(C(=O)c3ccc(C)nc3)CC2)cn1 | 109.5%
COC(=O)c1ccc(CNC(=O)Nc2ccc(=O)n(C)c2)cc1 | 12.29%
CC1CCCCN1Cc1ccc(-c2ccccc2C(=O)O)cc1 (centres undefined) | -6.204%
CC(=O)Nc1ccc(Oc2ccc(CN3CCCC3)cc2F)cc1 | 96.27%
COc1ccc(C(=O)N2C[C@@H](C(=O)O)[C@H](c3ccccc3C)C2)c(O)c1 | -2.704%
O=C(Cc1ccon1)N(CCC(F)(F)F)C1CCCC1 | -15%
Cc1nccnc1N1C[C@H](NC(=O)CNS(C)(=O)=O)[C@@H](C2CC2)C1 | -53.3%
Cn1nc(C(=O)N2CCOCC2)c2c1CN(CC1CCC1)C2 | 98%
CCc1csc(CNC2CCN(Cc3ccccc3)C2)n1 (centres undefined) | -41.87%
CCC(C)CS(=O)(=O)NC(=O)C1CC1 (centres undefined) | -14.71%
CCNc1ncc(CN2C[C@H]3CC[C@@H]2CN(C(=O)C2CCC2)C3)cn1 | -9.372%
Cc1nc(CNc2nc3c(s2)c(C)nn3C)cs1 | -20.12%
CC(C1CCN(Cc2c(Cl)cncc2Cl)CC1)N1CCN(C)CC1 (centres undefined) | -10.06%
O=C(c1ccc(F)c(F)c1)N1CCCCC1c1nc[nH]n1 (centres undefined) | 17.06%
COc1ccc(N2Cc3nc(=O)[nH]n3C2=O)cc1 | -10.45%
Cc1cccc(NC(=O)CCC(=O)NCC(=O)c2ccccc2F)c1 | -5.456%
CC1(Cc2ccc3c(c2)OCO3)CCCN(S(=O)(=O)N2CCCC2)C1 (centres undefined) | -20.92%
Cc1nn(C)c(C)c1-c1nccnc1CC1CCNCC1 | 110.6%
CN(C)c1ccc2c(c1)CN(C(=O)c1ccnnc1)C2c1cnco1 (centres undefined) | -12.4%
Cc1ncnc2c1CCN(S(=O)(=O)C1CC1)CC2 | 105%
Cc1ncc(CN(C)C(=O)c2ccc(N3CCOCC3)c(F)c2)s1 | 3.379%

SMILES | Percent Effect
Cc1ccc(CCN[C@@H]2c3ccccc3C3(CCNCC3)[C@H]2O)s1 | -1.865%
CC(C)C(=O)N1CCN(C(=O)c2cc(Cl)no2)[C@H]2CS(=O)(=O)C[C@H]21 | -5.437%
Cc1cc(C2CCCN2C(=O)CN2CCc3ccccc32)on1 (centres undefined) | -2.751%
Cc1csc(C2CCCCN2C(=O)c2cc(C3CC3)[nH]n2)n1 (centres undefined) | 105.1%
Cc1cc(NCCc2nnc(N)s2)nc(-c2ccccc2)n1 | 97.75%
Cc1cc(C(=O)N2Cc3ccccc3OC3(CCOCC3)C2)nc(N)n1 | -4.105%
Cn1cnc2cc(C(=O)N3CCN(CCO)[C@@H]4CS(=O)(=O)C[C@@H]43)ccc21 | -4.245%
CCC1CN(C(=O)COc2ccc(C(=O)NC3CC3)cc2)CCO1 (centres undefined) | -23.61%
COC(C)c1cccc(NCc2cccc(O)c2)c1 (centres undefined) | 1.439%
COc1cc(CNC(=O)N2CCCC2c2cc(C)no2)ccn1 (centres undefined) | -13.9%
Cc1ccc(NC2CCN(C(=O)c3cccc4ncccc34)CC2)nn1 | 0.6647%
COc1cc(NC(=O)C2CC(=O)N(c3cccc(Br)c3)C2)ncn1 (centres undefined) | -7.851%
Cn1ccnc1C(=O)NCCS(=O)(=O)c1ccc(C(C)(C)C)cc1 | 15.11%
COCCN1CCCC(c2nccnc2Nc2nc(C)cs2)C1 (centres undefined) | 86.28%
CCOCCCNC(=O)c1nn(CC)cc1Cl | 13.91%
O=C(c1cccn1-c1ccc2c(c1)OCCO2)N1CCCC1 | 97.35%
O=C(CC1OCCc2ccsc21)NCC1CC1 (centres undefined) | -1.416%
COc1ccsc1C(=O)N1CCCC1c1c(C)nn(C)c1OC (centres undefined) | -20.58%
Cc1nc(-c2cc(C(=O)O)co2)cs1 | 4.91%
CC(=O)N1CCCN(C(=O)Cc2c(C)nc(C)[nH]c2=O)CC1 | -4.556%
CC(=O)N1CCC(C(=O)NCCN2CCCCC2)CC1 | 12.8%
CC(C)Oc1ccccc1CNC(=O)N(C)C(C)CS(C)(=O)=O (centres undefined) | -10.62%
Cc1cnc(C(=O)N2CCCC(n3ccnc3C)C2)cn1 (centres undefined) | 4.379%

SMILES | Percent Effect
CCOCCCC(=O)N(C)C(c1cccc(F)c1)c1ccccn1 (centres undefined) | 89.97%
O=C1CCCN1Cc1ncn2c1CN(C(=O)NC1CCCC1)CCC2 | 86.82%
O=C(c1cccs1)N1CCCn2cnc(COCC3CC3)c2C1 | 6.591%
CC1CCCCN1C(=O)c1cn(-c2ccc(C(F)(F)F)cn2)nn1 (centres undefined) | -15.67%
O=C(O)C(F)(F)F.O=C(O)C(F)(F)F.c1cncc(-c2ccc3c(c2)CCC32CCN(Cc3ccco3)CC2)c1 | 99.06%
O=C(NC1CCS(=O)(=O)C1)c1ccccc1SCc1cscn1 (centres undefined) | -4.386%
COC[C@@]12CCC[C@@H]1CN(C(=O)COc1ccccc1OC)C2 | 104.3%
Cn1ccc(CN2CCC3(CCCN3CC3CC3)CC2)n1.O=C(O)C(F)(F)F.O=C(O)C(F)(F)F | 89.46%
CC(NCc1c(C(C)C)nn(C)c1N1CCOCC1)C(N)=O (centres undefined) | 1.644%
O=C(Cn1cncn1)NCC1(O)CCCc2ccccc21 (centres undefined) | 1.206%
COC[C@@H]1CCC[C@]12CN(S(=O)(=O)c1cn(C)cn1)CCO2 | 112.9%
CC1CCCCN1C(=O)CCn1cnc2sccc2c1=O (centres undefined) | -3.502%
Cc1ccccc1C(C(=O)N(C)CCc1cnn(C)c1)N(C)C (centres undefined) | -25.6%
Cc1ccc(CN2CCC(F)(F)C3(CCN(c4cnccn4)C3)C2)o1.O=C(O)C(F)(F)F.O=C(O)C(F)(F)F (centres undefined) | 15.24%
CS(=O)(=O)NCc1ncn2c1CN(C(=O)C1CCCO1)CCC2 (centres undefined) | 106.6%
CN(C)S(=O)(=O)c1ccc(CNc2ccc(Cl)cn2)cc1 | -2.882%
O=C(N[C@H]1CC[C@H](O)CC1)c1ccc2nc(-c3ccccc3)cn2c1 | -19.25%
COCC(=O)NCCn1nc(-c2cc(C)oc2C)ccc1=O | 96.68%
Cc1nc(COCc2nc3c(o2)CN(C(=O)c2ccoc2)C3)cs1 | 0.193%
CCCN1CCC2(C1)c1ccccc1S(=O)(=O)N2Cc1ccccc1.O=C(O)C(F)(F)F (centres undefined) | 16.14%
N#CCC(=O)NCc1nnc2n1CCN(Cc1nccs1)C2 | -14.07%
Cn1cc(NC(=O)c2cc[nH]n2)cc(Cl)c1=O | -6.664%
c1ccc(-c2ncc3c(n2)C2(CCN(c4ncccn4)C2)COC3)cc1 (centres undefined) | -0.2326%
